# From PMC7862700, “An all-to-all approach to the identification of sequence-specific readers for epigenetic DNA modifications on cytosine”
# Legend:
# Test in all cases: DAPPL (digital affinity profiling via proximity ligation, sequencing); 10 mM Tris-HCl pH 7.5, 50 mM NaCl, 1 mM DTT, 4% glycerol, room temperature, 30 min; GST-TFs on glutathione beads, 16-mer random dsDNA library, 0.1% formaldehyde crosslink after washing; high values mean tight binding
# [1] = target: T1, FEV (Homo sapiens, UniProt Q99581 1-238); conditions: protein: recombinant; tags: N-terminal GST; dsDNA, one strand shown
# T1 sequence: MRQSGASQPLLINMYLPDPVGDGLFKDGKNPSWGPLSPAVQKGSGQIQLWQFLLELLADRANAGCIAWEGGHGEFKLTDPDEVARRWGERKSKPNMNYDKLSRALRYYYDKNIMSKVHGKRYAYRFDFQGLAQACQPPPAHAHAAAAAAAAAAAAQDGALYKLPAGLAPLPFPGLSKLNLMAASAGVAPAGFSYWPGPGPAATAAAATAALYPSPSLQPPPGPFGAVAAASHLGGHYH
# Procedure, shortened: (§1)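 Binding signal is given per hexamer as its read frequency for a factor divided by its frequency in the tag-only sample. GST-fused human transcription factors were expressed in yeast, captured on glutathione beads, barcoded with DNA and pooled with that sample, then incubated with 200 nmole of a 16-mer random double-stranded DNA library in Tris/NaCl/DTT/glycerol buffer for 30 min at room temperature. The pools were then washed, crosslinked, proximity-ligated, amplified by PCR and sequenced on an Illumina NextSeq500.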
# [2] = target: ETV5 (Homo sapiens, UniProt P41161 1-510); conditions: protein: recombinant; tags: N-terminal GST; dsDNA, one strand shown
# Procedure, shortened: as §1
# [3] = target: HSF1 (Homo sapiens, UniProt Q00613 1-529); conditions: protein: recombinant; tags: N-terminal GST; chain copies: 3; dsDNA, one strand shown
# Procedure, shortened: as §1
# [4] = target: T2, SPIC (Homo sapiens, UniProt Q8N5J4 1-248); conditions: protein: recombinant; tags: N-terminal GST; dsDNA, one strand shown
# T2 sequence: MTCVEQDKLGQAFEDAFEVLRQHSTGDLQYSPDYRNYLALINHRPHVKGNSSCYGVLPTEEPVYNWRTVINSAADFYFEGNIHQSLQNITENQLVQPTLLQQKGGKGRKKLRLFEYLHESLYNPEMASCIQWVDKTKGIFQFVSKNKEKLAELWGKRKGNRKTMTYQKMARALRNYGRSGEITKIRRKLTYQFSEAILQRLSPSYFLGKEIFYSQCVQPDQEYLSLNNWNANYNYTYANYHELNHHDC
# Procedure, shortened: as §1
# [5] = target: ELF4 (Homo sapiens, UniProt Q99607 1-663); conditions: protein: recombinant; tags: N-terminal GST; dsDNA, one strand shown
# Procedure, shortened: as §1
# [6] = target: T3, ELK4 (Homo sapiens, UniProt P28324-2 1-405); conditions: protein: recombinant; tags: N-terminal GST; dsDNA, one strand shown
# T3 sequence: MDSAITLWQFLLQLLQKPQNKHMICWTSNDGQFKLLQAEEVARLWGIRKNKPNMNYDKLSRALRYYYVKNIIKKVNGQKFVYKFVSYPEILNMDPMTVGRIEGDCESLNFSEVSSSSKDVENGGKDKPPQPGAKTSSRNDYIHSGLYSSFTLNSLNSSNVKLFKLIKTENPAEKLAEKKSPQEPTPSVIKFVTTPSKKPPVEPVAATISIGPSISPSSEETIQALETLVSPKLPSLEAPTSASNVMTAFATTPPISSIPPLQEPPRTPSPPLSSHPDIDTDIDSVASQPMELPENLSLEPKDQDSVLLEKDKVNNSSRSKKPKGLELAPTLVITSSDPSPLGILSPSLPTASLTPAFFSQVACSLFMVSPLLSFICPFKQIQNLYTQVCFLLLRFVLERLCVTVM
# Procedure, shortened: as §1
# [7] = target: T4, ETV2 (Homo sapiens, UniProt O00321 1-342); conditions: protein: recombinant; tags: N-terminal GST; dsDNA, one strand shown
# T4 sequence: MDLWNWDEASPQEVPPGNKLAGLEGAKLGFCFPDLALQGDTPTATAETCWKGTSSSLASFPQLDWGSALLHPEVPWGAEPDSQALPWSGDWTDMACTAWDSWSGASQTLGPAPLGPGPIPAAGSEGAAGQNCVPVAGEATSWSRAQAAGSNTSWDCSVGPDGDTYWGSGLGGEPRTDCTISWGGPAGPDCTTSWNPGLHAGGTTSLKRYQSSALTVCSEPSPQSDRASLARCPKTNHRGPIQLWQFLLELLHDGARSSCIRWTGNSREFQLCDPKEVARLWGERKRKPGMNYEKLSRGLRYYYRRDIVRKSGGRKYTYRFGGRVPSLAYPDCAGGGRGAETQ
# Procedure, shortened: as §1
# [8] = target: T5, ELF3 (Homo sapiens, UniProt P78545 1-371); conditions: protein: recombinant; tags: N-terminal GST; dsDNA, one strand shown
# T5 sequence: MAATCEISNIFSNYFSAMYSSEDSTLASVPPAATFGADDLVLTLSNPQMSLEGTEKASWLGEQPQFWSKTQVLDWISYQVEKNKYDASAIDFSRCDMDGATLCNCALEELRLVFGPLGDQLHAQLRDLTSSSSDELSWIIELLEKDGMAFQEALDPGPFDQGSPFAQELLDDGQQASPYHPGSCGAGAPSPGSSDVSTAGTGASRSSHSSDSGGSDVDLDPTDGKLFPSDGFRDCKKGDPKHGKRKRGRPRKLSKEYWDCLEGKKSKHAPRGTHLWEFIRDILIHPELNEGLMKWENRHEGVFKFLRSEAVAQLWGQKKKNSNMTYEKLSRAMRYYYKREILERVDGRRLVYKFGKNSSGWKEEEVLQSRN
# Procedure, shortened: as §1
# [9] = target: CRX (Homo sapiens, UniProt O43186 1-299); conditions: protein: recombinant; tags: N-terminal GST; dsDNA, one strand shown
# Procedure, shortened: as §1
# [10] = target: ETV1 (Homo sapiens, UniProt P50549 1-477); conditions: protein: recombinant; tags: N-terminal GST; dsDNA, one strand shown
# Procedure, shortened: as §1
# [11] = target: T6, ERF (Homo sapiens, UniProt P50548 1-548); conditions: protein: recombinant; tags: N-terminal GST; dsDNA, one strand shown
# T6 sequence: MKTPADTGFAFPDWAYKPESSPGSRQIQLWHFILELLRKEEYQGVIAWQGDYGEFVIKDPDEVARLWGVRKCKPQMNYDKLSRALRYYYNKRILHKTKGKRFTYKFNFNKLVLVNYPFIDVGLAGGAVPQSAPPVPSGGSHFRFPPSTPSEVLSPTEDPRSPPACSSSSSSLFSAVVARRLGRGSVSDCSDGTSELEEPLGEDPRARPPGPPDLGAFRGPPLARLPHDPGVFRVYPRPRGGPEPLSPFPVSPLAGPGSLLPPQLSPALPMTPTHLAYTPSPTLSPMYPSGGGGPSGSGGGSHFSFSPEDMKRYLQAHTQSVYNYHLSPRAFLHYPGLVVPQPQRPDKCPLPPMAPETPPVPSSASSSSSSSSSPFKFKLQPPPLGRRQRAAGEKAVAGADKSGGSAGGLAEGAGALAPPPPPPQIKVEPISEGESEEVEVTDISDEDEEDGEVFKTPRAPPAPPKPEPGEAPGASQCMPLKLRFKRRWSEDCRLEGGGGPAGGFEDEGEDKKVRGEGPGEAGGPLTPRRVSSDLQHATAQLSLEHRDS
# Procedure, shortened: as §1
# [12] = target: T7, ETV3L (Homo sapiens, UniProt Q6ZN32 1-361); conditions: protein: recombinant; tags: N-terminal GST; dsDNA, one strand shown
# T7 sequence: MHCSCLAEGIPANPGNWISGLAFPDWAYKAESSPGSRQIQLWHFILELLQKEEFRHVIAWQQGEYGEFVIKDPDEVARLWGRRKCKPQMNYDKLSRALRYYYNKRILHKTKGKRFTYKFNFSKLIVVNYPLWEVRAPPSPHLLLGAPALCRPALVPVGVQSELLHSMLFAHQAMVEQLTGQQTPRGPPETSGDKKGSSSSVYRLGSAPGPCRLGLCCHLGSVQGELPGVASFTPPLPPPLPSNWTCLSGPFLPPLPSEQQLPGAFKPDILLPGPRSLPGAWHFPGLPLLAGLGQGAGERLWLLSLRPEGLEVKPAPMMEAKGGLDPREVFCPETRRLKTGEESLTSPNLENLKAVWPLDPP
# Procedure, shortened: as §1
# [13] = target: T8, ETS2 (Homo sapiens, UniProt P15036 1-469); conditions: protein: recombinant; tags: N-terminal GST; dsDNA, one strand shown
# T8 sequence: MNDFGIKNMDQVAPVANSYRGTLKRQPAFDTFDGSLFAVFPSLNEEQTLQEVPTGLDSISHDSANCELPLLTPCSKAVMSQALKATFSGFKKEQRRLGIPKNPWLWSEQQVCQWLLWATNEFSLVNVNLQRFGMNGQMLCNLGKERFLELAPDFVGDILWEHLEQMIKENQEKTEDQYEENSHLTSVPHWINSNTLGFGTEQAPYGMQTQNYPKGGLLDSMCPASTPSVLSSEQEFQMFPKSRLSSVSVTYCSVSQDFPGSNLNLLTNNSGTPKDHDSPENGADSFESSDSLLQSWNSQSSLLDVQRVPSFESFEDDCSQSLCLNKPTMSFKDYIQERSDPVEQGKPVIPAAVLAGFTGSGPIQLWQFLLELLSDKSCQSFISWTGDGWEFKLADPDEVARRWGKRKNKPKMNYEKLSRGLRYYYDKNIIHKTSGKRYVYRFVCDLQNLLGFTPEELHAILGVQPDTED
# Procedure, shortened: as §1
# [14] = target: T9, SPDEF (Homo sapiens, UniProt O95238 1-335); conditions: protein: recombinant; tags: N-terminal GST; dsDNA, one strand shown
# T9 sequence: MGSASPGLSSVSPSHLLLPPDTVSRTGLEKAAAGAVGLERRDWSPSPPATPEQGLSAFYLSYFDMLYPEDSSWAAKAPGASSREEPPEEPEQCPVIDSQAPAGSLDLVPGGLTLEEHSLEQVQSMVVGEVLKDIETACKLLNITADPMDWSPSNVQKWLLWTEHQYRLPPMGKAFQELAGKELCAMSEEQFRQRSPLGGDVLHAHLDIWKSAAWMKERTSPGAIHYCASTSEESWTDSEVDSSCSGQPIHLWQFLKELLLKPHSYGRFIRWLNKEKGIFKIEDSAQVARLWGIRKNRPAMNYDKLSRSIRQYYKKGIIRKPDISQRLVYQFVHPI
# Procedure, shortened: as §1
# [15] = target: T10, ETV7 (Homo sapiens, UniProt Q9Y603 1-341); conditions: protein: recombinant; tags: N-terminal GST; dsDNA, one strand shown
# T10 sequence: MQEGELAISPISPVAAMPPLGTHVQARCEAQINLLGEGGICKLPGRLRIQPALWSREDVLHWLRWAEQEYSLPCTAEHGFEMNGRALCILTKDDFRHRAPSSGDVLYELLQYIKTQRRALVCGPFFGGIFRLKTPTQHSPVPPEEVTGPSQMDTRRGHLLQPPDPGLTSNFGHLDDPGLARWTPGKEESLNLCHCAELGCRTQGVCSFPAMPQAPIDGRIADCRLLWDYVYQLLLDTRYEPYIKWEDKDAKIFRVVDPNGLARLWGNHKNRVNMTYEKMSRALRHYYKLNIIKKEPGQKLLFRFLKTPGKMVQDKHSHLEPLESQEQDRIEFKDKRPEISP
# Procedure, shortened: as §1
# [16] = target: T11, ELF5 (Homo sapiens, UniProt Q9UKW6-2 1-255); conditions: protein: recombinant; tags: N-terminal GST; dsDNA, one strand shown
# T11 sequence: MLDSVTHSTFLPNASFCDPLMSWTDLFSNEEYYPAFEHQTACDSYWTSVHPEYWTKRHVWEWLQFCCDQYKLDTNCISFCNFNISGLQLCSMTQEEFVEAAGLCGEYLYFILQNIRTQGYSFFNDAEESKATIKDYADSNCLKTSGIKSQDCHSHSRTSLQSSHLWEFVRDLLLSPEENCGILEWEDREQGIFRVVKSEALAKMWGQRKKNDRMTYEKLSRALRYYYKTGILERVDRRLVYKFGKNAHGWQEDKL
# Procedure, shortened: as §1
# [17] = target: T12, ETV3 (Homo sapiens, UniProt P41162-2 1-143); conditions: protein: recombinant; tags: N-terminal GST; dsDNA, one strand shown
# T12 sequence: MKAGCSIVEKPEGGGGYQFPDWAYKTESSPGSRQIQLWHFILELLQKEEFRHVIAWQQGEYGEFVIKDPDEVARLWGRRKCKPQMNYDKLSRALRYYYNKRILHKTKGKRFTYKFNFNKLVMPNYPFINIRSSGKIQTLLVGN
# Procedure, shortened: as §1
# [18] = target: ETV6 (Homo sapiens, UniProt P41212 1-452); conditions: protein: recombinant; tags: N-terminal GST; dsDNA, one strand shown
# Procedure, shortened: as §1
# ETV1, sequence (P50549 whole entry): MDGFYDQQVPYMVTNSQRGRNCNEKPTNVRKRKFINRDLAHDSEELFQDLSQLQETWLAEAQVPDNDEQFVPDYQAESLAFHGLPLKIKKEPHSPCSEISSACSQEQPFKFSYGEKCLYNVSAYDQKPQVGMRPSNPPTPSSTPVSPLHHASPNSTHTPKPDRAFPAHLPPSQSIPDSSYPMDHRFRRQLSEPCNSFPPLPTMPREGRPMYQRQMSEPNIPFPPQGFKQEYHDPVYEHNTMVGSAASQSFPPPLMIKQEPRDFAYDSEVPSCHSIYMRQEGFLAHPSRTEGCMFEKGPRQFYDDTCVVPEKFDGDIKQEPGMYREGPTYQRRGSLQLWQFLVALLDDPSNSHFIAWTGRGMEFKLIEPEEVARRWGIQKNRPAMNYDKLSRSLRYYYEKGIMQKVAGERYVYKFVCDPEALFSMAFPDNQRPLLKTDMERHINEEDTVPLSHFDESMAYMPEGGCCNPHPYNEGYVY
# ETV6, sequence (P41212 whole entry): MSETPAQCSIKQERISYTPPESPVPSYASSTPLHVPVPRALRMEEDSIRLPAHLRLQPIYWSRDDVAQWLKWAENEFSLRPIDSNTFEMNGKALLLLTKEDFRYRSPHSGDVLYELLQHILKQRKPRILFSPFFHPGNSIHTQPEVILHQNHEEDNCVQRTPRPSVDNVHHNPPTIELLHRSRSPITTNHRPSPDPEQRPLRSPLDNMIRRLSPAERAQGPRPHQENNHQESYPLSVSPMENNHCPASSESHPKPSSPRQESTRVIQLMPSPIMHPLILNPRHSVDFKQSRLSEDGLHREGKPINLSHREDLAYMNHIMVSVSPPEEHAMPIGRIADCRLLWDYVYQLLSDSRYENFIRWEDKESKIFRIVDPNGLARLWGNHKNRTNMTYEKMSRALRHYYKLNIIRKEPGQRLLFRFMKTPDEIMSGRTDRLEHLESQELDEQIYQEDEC
# ELF4, sequence (Q99607 whole entry): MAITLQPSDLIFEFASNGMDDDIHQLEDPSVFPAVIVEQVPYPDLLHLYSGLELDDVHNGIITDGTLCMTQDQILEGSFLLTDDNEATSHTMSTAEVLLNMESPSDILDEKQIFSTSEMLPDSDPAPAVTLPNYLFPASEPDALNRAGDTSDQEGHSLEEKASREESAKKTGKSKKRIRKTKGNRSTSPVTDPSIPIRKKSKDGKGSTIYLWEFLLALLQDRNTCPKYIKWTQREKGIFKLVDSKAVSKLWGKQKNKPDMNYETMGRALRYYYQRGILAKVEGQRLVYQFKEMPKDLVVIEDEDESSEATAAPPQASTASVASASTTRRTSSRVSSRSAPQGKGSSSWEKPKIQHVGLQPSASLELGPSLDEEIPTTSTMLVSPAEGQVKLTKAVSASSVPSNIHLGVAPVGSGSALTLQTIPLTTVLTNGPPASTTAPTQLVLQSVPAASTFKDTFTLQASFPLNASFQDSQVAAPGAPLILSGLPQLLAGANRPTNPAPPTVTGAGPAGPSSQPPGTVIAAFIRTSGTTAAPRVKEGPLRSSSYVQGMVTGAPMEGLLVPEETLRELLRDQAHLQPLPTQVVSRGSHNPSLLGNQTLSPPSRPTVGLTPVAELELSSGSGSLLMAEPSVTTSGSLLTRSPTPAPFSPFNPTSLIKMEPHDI
# ETV5, sequence (P41161 whole entry): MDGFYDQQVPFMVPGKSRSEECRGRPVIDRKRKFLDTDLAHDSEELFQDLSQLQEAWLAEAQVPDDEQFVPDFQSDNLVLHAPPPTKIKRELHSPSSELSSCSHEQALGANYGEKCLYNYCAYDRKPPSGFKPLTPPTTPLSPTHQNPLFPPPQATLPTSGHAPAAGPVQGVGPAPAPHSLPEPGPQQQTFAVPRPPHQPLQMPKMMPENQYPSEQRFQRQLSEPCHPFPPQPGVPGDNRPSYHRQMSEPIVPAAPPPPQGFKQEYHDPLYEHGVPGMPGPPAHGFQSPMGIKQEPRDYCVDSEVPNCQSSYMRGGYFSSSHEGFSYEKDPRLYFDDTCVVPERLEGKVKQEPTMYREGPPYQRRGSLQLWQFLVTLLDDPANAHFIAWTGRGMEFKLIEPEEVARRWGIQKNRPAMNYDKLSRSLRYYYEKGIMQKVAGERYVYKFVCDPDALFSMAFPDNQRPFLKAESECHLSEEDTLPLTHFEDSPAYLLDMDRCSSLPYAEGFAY
# CRX, sequence (O43186 whole entry): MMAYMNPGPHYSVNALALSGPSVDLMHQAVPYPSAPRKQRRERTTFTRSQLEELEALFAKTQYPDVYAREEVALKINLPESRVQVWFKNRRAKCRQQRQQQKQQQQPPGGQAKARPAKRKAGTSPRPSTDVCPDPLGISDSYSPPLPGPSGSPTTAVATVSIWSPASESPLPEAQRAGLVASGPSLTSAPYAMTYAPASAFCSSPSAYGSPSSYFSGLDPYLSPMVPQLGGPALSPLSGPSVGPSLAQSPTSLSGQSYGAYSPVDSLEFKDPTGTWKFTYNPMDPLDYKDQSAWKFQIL
# HSF1, sequence (Q00613 whole entry): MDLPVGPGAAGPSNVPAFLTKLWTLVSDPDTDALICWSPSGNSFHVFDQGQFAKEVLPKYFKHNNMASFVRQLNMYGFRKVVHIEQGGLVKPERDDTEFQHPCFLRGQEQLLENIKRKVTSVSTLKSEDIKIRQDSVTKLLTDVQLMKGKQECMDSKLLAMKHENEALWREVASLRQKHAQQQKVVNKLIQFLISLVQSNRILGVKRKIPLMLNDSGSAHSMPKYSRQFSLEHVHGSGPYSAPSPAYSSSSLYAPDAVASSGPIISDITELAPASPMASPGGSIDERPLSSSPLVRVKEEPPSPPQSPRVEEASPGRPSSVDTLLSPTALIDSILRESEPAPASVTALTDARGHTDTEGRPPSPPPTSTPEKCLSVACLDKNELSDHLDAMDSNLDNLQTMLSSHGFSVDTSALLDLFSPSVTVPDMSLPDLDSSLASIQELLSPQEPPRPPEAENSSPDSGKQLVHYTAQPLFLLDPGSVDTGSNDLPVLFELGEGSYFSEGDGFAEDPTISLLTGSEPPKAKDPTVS
sequence,measurement,setting,value
GCCTCG,binding signal,[1],"1.25 fold enrichment (6-mer frequency, TF over GST control)"
same,binding signal,[2],"1.33 fold enrichment (6-mer frequency, TF over GST control)"
same,binding signal,[3],"1.31 fold enrichment (6-mer frequency, TF over GST control)"
same,binding signal,[4],"1.07 fold enrichment (6-mer frequency, TF over GST control)"
same,binding signal,[5],"1.38 fold enrichment (6-mer frequency, TF over GST control)"
same,binding signal,[6],"1.32 fold enrichment (6-mer frequency, TF over GST control)"
same,binding signal,[7],"1.06 fold enrichment (6-mer frequency, TF over GST control)"
same,binding signal,[8],"1.33 fold enrichment (6-mer frequency, TF over GST control)"
same,binding signal,[9],"1.08 fold enrichment (6-mer frequency, TF over GST control)"
same,binding signal,[10],"1.26 fold enrichment (6-mer frequency, TF over GST control)"
same,binding signal,[11],"1.14 fold enrichment (6-mer frequency, TF over GST control)"
same,binding signal,[12],"1.28 fold enrichment (6-mer frequency, TF over GST control)"
same,binding signal,[13],"1.31 fold enrichment (6-mer frequency, TF over GST control)"
same,binding signal,[14],"1.19 fold enrichment (6-mer frequency, TF over GST control)"
same,binding signal,[15],"1.26 fold enrichment (6-mer frequency, TF over GST control)"
same,binding signal,[16],"1.23 fold enrichment (6-mer frequency, TF over GST control)"
same,binding signal,[17],"1.28 fold enrichment (6-mer frequency, TF over GST control)"
same,binding signal,[18],"1.37 fold enrichment (6-mer frequency, TF over GST control)"
